EBV LMP1 NFkB: reduces LMP1-driven NF-kappaB luciferase signal; actives 0.69% (n = 350,000); inhibition, % at 12.5 µM; LMP1-induced NF-kappaB luciferase reporter cells, luminescence; AID 504558; in the data active = inhibition above about 41%;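 note: 0% = neutral control wells and 100% = reference inhibitor control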
TWEAK Fn14 block: blocks TWEAK-Fn14 interaction in a reporter cell assay; actives 2% (n = 360,000); inhibition, % at 10 µM; AID 1159606; TWEAK-stimulated Fn14 reporter cells, luciferase luminescence, 8 h; in the data active = inhibition above about 50%
TROY signal inh: inhibitors of TROY-dependent NF-kB signaling | AID 1347056 | actives 0.98% (n = 360,000) | inhibition, % at 10 µM | Q293 LMP1-TROYcd NF-kB luciferase reporter, 4 h;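 active = compounds whose plate-normalised and pattern-corrected inhibition of the luciferase reporter signal at the single screening dose is 50% or more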
PAX8 inh HTS: PAX8 transcriptional activity inhibition. RMG-I TPO-luciferase reporter, SteadyGlo, 24 h. inhibition, % at 12.6 µM. actives 1.2% (n = 360,000);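 active = mean replicate inhibition at least 60% with every replicate also reaching 60%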;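 note: luciferase light reporting Pax8 driven TPO promoter activity; plate controls were median of neutral control wells for no effect and mitoxantrone controls for full effect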
EWS-Fli block: blocks EWS/Fli oncoprotein-driven transcription | A673 NR0B1-luciferase reporter, viability-normalised | actives 0.67% (n = 350,000) | inhibition, % at 12.6 µM | AID 651661;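 active = mean inhibition of at least 50% after viability correction, with every replicate also passing that limit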;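 note: firefly luciferase signal divided by Alamar Blue viability fluorescence both relative to DMSO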
LGR2 antag: Drosophila LGR2 receptor signaling inhibition. inhibition, % at 9.99 µM. HEK293 LGR2, CRE-luciferase, bursicon-stimulated, 4 h. actives 0.35% (n = 380,000). AID 720647;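 active = drop in luminescence signal, shown as inhibition above about 50% in the replicate tests, limit read from the data, passing the limit was not always enough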;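 note: agonist challenge used bursicon conditioned medium at about half maximal strength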
DNA binding: binds DNA displacing acridine orange | shares compounds with EWS-Fli block | salmon sperm DNA acridine orange fluorescence polarization | AC35, µM (series often up to 68 µM), without a hit: at the highest dose activity change, negative = DNA binding | actives 2% (n = 640) | AID 720586;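 active = fitted curve reaches a 35% signal fall AC35 below twice the sample's top valid tested dose, actives reach about 48 µM in these data; inactive = the rest, including activity in the rising direction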;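 note: lower polarization ratio signals compound binding to DNA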
Active calls of the source: *; x = no result shown. Hits are enriched below; roughly 3.1% of the tested compounds scored in any of these assays.

SMILES	EBV LMP1 NFkB	TWEAK Fn14 block	TROY signal inh	PAX8 inh HTS	EWS-Fli block	LGR2 antag	others
CCc1ccc(N2C(=O)NC(=O)/C(=C\C=C\c3ccco3)C2=O)cc1	-8	5	5	42	71*	-6
C/C=C/c1ccc(C2[C@H]3CNC[C@@H]2N3CC2CC2)cc1 (some centres undefined)	x	x	x	x	5	-15
CN1CCN(C(=O)CN=[N+]=[N-])CC1	x	x	x	-9	-10	x
O=C(Cc1cccnc1)N1CCCCN2[C@H](CO)[C@H](c3ccc(C#CC4(O)CCCC4)cc3)[C@H]2C1	x	x	x	-22	-4	4
COCCCn1c(N)c(C(=O)Nc2ccccc2)c2nc3ccccc3nc21	x	6	2	-4	16	4
COC(=O)[C@@H]1[C@@H](CO)[C@@H]2Cn3c(ccc(-c4ccccc4)c3=O)[C@H]1N2C(=O)c1ccccc1F	x	x	x	x	4	4
COc1ccc(C#Cc2ccc([C@@H]3[C@H]4CN(C(=O)Cc5ccccc5)CCCCN4[C@H]3CO)cc2)cc1	x	x	x	7	20	22
CC(=O)O[C@@H]1CC[C@]2(C)C3CC[C@@]4(C)C(C[C@@H](O)[C@@H]4O)C3[C@@H](OC(C)=O)C[C@H]2C1 (some centres undefined)	3	-11	-10	x	2	9
COC(=O)[C@H]1[C@H](CO)[C@H]2Cn3c(ccc(C4=CCCC4)c3=O)[C@@H]1N2S(=O)(=O)c1cn(C)cn1	x	x	x	-2	2	8
O=c1[nH]c(=O)n(-c2ccc(F)cc2)c(O)c1/C=C1\C=Nc2ccccc21	1	15	-10	20	6	-6
CN1C2CCC1/C(=C/c1ccccn1)C(=O)/C2=C\c1ccccn1	93*	100*	42	107*	80*	102*	DNA binding=-3%
C[C@@H]1CN(C2CCC(C#N)(c3ccc(F)cc3)CC2)CC[C@]1(C(=O)O)c1ccccc1 (some centres undefined)	79*	1	0	-28	7	x
CN1CCN(C(=O)COc2ccc3ccccc3c2)CC1	-9	21	-48	-12	-32	4
O=c1[nH]c2ccccc2n1C1CCN(C(CCc2ccccc2)c2nnnn2C2CCCC2)CC1 (centres undefined)	x	51*	53*	-8	28	65*
CC1([N+](=O)[O-])COP(=O)(Nc2ccccc2F)OC1 (centres undefined)	-3	2	4	4	10	2
CCCN1CCC2(CC1)NC(CO)(CO)CO2	-4	82*	x	x	x	x
CC(=O)OC1CC(OC2C(O)CC(OC3C(O)CC(OC4CCC5(C)C(CCC6C5CCC5(C)C(C7=CC(=O)OC7)C(O)CC65O)C4)OC3C)OC2C)OC(C)C1OC1OC(CO)C(O)C(O)C1O (centres undefined)	30	83*	44	104*	63*	87*	DNA binding=-3%
O=C1NC2C(=CC(O)C(O)C2O)c2cc3c(cc21)OCO3 (centres undefined)	78*	100*	79*	123*	56*	105*	DNA binding=-9%
COc1cc2c(c(OC)c1OC)-c1ccc(O)cc1C(NC(C)=O)CC2 (centres undefined)	-5	-41	6	80*	25	17
N#Cc1cccc(-c2ccc([C@@H]3[C@@H](CO)N4CCCCN(C(=O)Cc5cccnc5)C[C@@H]34)cc2)c1	x	x	x	-5	5	-5
O=C1/C(=C/c2ccccc2)C[C@@]2(O)[C@H]3Cc4ccc(O)c5c4[C@@]2(CCN3CC2CC2)C1O5 (some centres undefined)	20	91*	64*	x	x	x
COC(=O)[C@@H]1[C@@H](CO)[C@@H]2Cn3c(ccc(-c4cccc(C(=O)N(C)C)c4)c3=O)[C@H]1N2CC1CC1	x	x	x	-9	-6	6
O=C(c1cccc(Cl)c1)C1CCCN(Cc2cccc3cnccc23)C1 (centres undefined)	8	26	8	10	13	48
CSc1cccc(NP2(=O)OCC(C)([N+](=O)[O-])CO2)c1 (centres undefined)	62*	25	-2	-23	-5	-8
O=C(c1ccc(Cl)cc1)C1CCCN(Cc2cccc3cnccc23)C1 (centres undefined)	13	21	85*	14	19	13
SMILES	EBV LMP1 NFkB	TWEAK Fn14 block	TROY signal inh	PAX8 inh HTS	EWS-Fli block	LGR2 antag	others
O=C(Cc1ccccc1)N1CCCCN2[C@@H](CO)[C@@H](c3ccc(C#Cc4ccccc4)cc3)[C@@H]2C1	x	x	x	-2	x	8
CCOC(=O)[C@]12Cc3cc(Cl)ccc3[C@H]1N(C(C)C)C(=O)c1ccccc12	x	78*	40	86*	29	73*
CC(=O)OC1CC2(O)C3CCC4CC(O)CCC4(C)C3CCC2(C)C1C1=CC(=O)OC1 (centres undefined)	72*	85*	46	x	63*	90*	DNA binding=-11%
COC(=O)[C@@H]1[C@@H](CO)[C@@H]2Cn3c(ccc(-c4ccccc4F)c3=O)[C@H]1N2CC1CCCC1	x	x	x	x	8	11
COC(=O)[C@H]1[C@H](CO)[C@H]2Cn3c(ccc(-c4cccc(OC)c4)c3=O)[C@@H]1N2C(=O)c1ccccc1F	x	x	x	-2	0	2
O=c1[nH]c(=S)[nH]c(O)c1N=Nc1ccc2c(c1)OCCO2	15	36	0	-44	-14	21
COC(=O)[C@H]1[C@H](CO)[C@H]2Cn3c(ccc(-c4cccc(OC)c4)c3=O)[C@@H]1N2CC1CC1	x	x	x	x	1	4
O=c1[nH]c2ccccc2n1C1CCN(C(c2cc3ccccc3o2)c2nnnn2Cc2ccccc2)CC1 (centres undefined)	x	76*	46	108*	16	72*
CN1[C@@H]2CNc3ccccc3[C@@H]2[C@@H]1CO	x	x	x	7	1	-3
Cc1cccc(S(=O)(=O)N2[C@@H]3Cn4c(ccc(-c5ccc(F)cc5)c4=O)[C@H]2[C@@H](C(=O)O)[C@@H]3CO)c1	x	x	x	x	-9	13
COc1ccc(CCN)cc1OC	0	-13	3	x	9	x
O=C(Cc1ccccn1)N1CCCCN2[C@H](C1)[C@@H](c1ccc(-c3ccccc3)cc1)[C@@H]2CO	x	x	x	-3	1	0
O=c1[nH]c(=O)n(-c2ccccc2F)c(O)c1/C=C1\C=Nc2ccccc21	0	54*	2	-3	22	20
Nc1ccc2ccc3cccc[n+]3c2c1	-10	2	2	-80	5	11
CC[C@@H]1C[C@H]2CC[C@H](O2)[C@H](C)C(=O)O[C@@H](C)C[C@@H]2CC[C@@H](O2)[C@@H](C)C(=O)O[C@H](C)C[C@H]2CC[C@H](O2)[C@H](C)C(=O)O[C@@H](C)C[C@@H]2CC[C@@H](O2)[C@@H](C)C(=O)O1	x	x	x	x	54*	20	DNA binding=5%

Source: PubChem BioAssay
